Keap1 Nrf2 FP: Keap1-Nrf2 protein-protein interaction inhibitors, primary screen, biochemical, fluorescence polarization, single point. Kelch-like ECH-associated protein 1 (Homo sapiens), Q14145. Keap1 Kelch-Nrf2 peptide fluorescence polarization, 1536-well. inhibition, % at 9.4 µM. actives 0.15% (n = 340,000). AID 504523, 2011; in the data active = inhibition above about 12%;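 note: human Keap1 Kelch domain with fluorescein labeled Nrf2 9mer peptide probe; 0% = neutral control wells and 100% = peptide positive control; higher means more block of Keap1 binding to Nrf2 peptide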
ZTA DNA inh: ZTA (EBV) inhibition in EBNA-1 counter-screen; P03206; ZTA-DNA binding, fluorescence polarization; inhibition, % at 11 µM; AID 2234; actives 0.15% (n = 320,000); in the data active = inhibition above about 33%
E coli Lon inh: inhibitors of E. coli Lon protease, primary screen, biochemical, fluorescence polarization; AID 602123, 2011; P0A9M0; purified E. coli Lon protease; actives 0.42% (n = 360,000); inhibition, % at 7.94 µM; in the data active = inhibition above about 13%, passing the limit was not always enough;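 note: 0% = enzyme with probe and DMSO and 100% = no enzyme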
Target sequence (P0A9M0 whole entry, looked up): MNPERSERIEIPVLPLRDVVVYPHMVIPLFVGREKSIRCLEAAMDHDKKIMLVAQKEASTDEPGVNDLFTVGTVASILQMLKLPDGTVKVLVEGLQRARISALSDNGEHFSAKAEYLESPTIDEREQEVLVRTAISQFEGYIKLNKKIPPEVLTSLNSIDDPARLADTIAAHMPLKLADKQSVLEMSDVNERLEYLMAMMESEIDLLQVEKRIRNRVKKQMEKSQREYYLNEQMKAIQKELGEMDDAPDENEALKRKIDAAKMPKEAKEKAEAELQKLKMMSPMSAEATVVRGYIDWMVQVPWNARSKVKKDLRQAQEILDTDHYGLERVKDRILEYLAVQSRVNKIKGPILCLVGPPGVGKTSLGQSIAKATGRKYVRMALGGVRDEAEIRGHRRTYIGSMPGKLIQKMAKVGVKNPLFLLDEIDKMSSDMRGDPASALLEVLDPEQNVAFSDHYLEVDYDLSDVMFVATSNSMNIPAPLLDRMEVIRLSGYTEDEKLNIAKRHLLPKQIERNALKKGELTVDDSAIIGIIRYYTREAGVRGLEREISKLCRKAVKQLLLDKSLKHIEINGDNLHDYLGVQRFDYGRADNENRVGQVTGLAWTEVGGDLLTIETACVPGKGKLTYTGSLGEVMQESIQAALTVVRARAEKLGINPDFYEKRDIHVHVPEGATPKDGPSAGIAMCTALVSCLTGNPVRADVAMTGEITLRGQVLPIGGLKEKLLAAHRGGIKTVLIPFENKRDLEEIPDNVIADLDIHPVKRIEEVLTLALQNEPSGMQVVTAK
C-LANA FP: inhibitors of KSHV C-LANA binding to DNA, primary screen, biochemical, fluorescence polarization, FAM-LBS DNA, MBP-C-LANA, single point; inhibition, % at 9 µM; Kaposi's sarcoma herpesvirus LANA C-terminal domain (residues 932-1162) DNA binding; actives 0.078% (n = 340,000);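 active = highest replicate inhibition at or above 60% at 9 µM, even if other replicates fall short; inactive = all replicates below 60% inhibition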;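 note: 0% = neutral control wells and 100% = 4 µM acridine orange control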
EBNA-1 inhibitor: EBNA-1 DNA-binding inhibitors, primary screen, biochemical, fluorescence polarization. inhibition, % at 14.8 µM. actives 0.34% (n = 300,000). AID 1950, 2009; in the data active = inhibition above about 28%
ZTA inh confirm: EBV Zta binding to ZRE DNA, inhibitors, confirmation, biochemical, fluorescence polarization, triplicate. shares compounds with ZTA DNA inh. AID 2361, 2010. actives 30% (n = 320). inhibition, % at 11.1 µM;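 active = mean inhibition across triplicate runs above the hit threshold derived for the original primary screen, cut at about 33% in these data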;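 note: 0% = Zta with DMSO and 100% = wells lacking Zta protein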
EBNA-1 counter: EBNA-1 DNA-binding inhibition, counter-screen for ZTA inhibitor project, biochemical, fluorescence polarization | shares compounds with ZTA DNA inh | inhibition, % at 14.8 µM | 320 tested, under 10 active | AID 2362, 2010; call rule not given here
Starred values were filed as active, the others as inactive. Only some compounds are listed: those with a hit (about 0.85% of all), similar ones and a draw of the others.

What do the screens show for `COC(=O)c1ccc(CNC(=O)CNC(=O)c2sc3ccccc3c2Cl)cc1`?
Keap1 Nrf2 FP: -5; ZTA DNA inh: 83*; E coli Lon inh: 8; C-LANA FP: 0; EBNA-1 inhibitor: 6; ZTA inh confirm: 70*; EBNA-1 counter: 16

How did O=c1c2ccccc2nc2n1CCC2 do in these assays?
Keap1 Nrf2 FP: 3; ZTA DNA inh: 0; E coli Lon inh: -4; C-LANA FP: 2; EBNA-1 inhibitor: -5

What do the screens show for `CC1CCN(C(=O)COC(=O)c2n[nH]c(=O)c3ccccc23)CC1`?
Keap1 Nrf2 FP: 1; ZTA DNA inh: 36*; E coli Lon inh: 4; C-LANA FP: -2; ZTA inh confirm: -1; EBNA-1 counter: -7

What do the screens show for `CCOC(=O)C1Nc2ccc(C(=O)O)cc2C2C=CCC12` (centres undefined)?
Keap1 Nrf2 FP: 10; ZTA DNA inh: 60*; E coli Lon inh: 3; C-LANA FP: 38; EBNA-1 inhibitor: 5; ZTA inh confirm: 23; EBNA-1 counter: -13

What do the screens show for `CC(C)=CCc1c2c(c3occ(-c4ccc(O)cc4)c(=O)c3c1O)C=CC(C)(C)O2`?
Keap1 Nrf2 FP: -5; ZTA DNA inh: 35*; E coli Lon inh: -6; C-LANA FP: 0; EBNA-1 inhibitor: 2; ZTA inh confirm: 9; EBNA-1 counter: 2

What do the screens show for `CN(CC(=O)Nc1ccc(Cl)c(Cl)c1)CC(=O)Nc1ccc2c(c1)OCO2`?
Keap1 Nrf2 FP: -3; ZTA DNA inh: active; E coli Lon inh: -1; C-LANA FP: 1; ZTA inh confirm: -2; EBNA-1 counter: -7

How did OC(CNCCC1C=Nc2ccccc21)Cn1c2ccc(Cl)cc2c2cc(Cl)ccc21 (centres undefined) do in these assays?
Keap1 Nrf2 FP: -1; ZTA DNA inh: 52*; E coli Lon inh: 0; C-LANA FP: 1; EBNA-1 inhibitor: 6; ZTA inh confirm: 51*; EBNA-1 counter: 3

How did CCC(C)(C)C1CCC2(CC1)NC(=O)N(CC(=O)NC(C)CCc1ccccc1)C2=O (centres undefined) do in these assays?
Keap1 Nrf2 FP: 2; E coli Lon inh: 9; C-LANA FP: -1

How did O=C(Nc1ccc2c(c1)CCCN2C(=O)c1cccs1)c1c(F)cccc1Cl do in these assays?
Keap1 Nrf2 FP: -8; ZTA DNA inh: 42*; E coli Lon inh: 2; C-LANA FP: -1; EBNA-1 inhibitor: -11; ZTA inh confirm: 3; EBNA-1 counter: -3

What do the screens show for `CCn1cnc2cc(NCc3ccc(Br)cc3)ccc21`?
ZTA DNA inh: -9; EBNA-1 inhibitor: -3

What do the screens show for `CC1(C(=O)NS(=O)(=O)C2CC2)CCCN(C(=O)c2ccc(C(F)(F)F)cc2)C1` (centres undefined)?
E coli Lon inh: -21

How did CCCOc1ccc(-c2csc3ncn(Cc4ccc(C(=O)O)cc4)c(=O)c23)cc1 do in these assays?
Keap1 Nrf2 FP: 1; ZTA DNA inh: 43*; E coli Lon inh: -5; C-LANA FP: -2; EBNA-1 inhibitor: 12; ZTA inh confirm: 5; EBNA-1 counter: 4

Results for Cc1ccc(-n2cnnn2)c2cccnc12 ?
Keap1 Nrf2 FP: -6; ZTA DNA inh: 7; E coli Lon inh: 0; C-LANA FP: 0; EBNA-1 inhibitor: -4

Results for CCN(C[C@H]1N[C@@](CC)(C(=O)OC)[C@H]2C(=O)N(Cc3ccccc3)C(=O)[C@@H]12)S(=O)(=O)c1ccc(F)cc1 ?
Keap1 Nrf2 FP: -1; E coli Lon inh: 5; C-LANA FP: -3

How did COC(=O)NCc1ccc2c(c1)OCO2 do in these assays?
Keap1 Nrf2 FP: -2; ZTA DNA inh: 9; E coli Lon inh: 5; C-LANA FP: 0; EBNA-1 inhibitor: 4

How did CCC(Oc1ccccc1)C(=O)Nc1nc2ccccc2[nH]1 (centres undefined) do in these assays?
Keap1 Nrf2 FP: -4; ZTA DNA inh: 37*; E coli Lon inh: -3; C-LANA FP: -2; EBNA-1 inhibitor: -7; ZTA inh confirm: 3; EBNA-1 counter: -1

How did Cc1ccc(S(=O)(=O)NNC(=O)Nc2ccccc2F)c(C)c1 do in these assays?
Keap1 Nrf2 FP: -5; ZTA DNA inh: 0; E coli Lon inh: -3; C-LANA FP: 1; EBNA-1 inhibitor: 6

What do the screens show for `CCc1cc(C(=O)c2ccccc2OC)c(N)s1`?
Keap1 Nrf2 FP: -3; ZTA DNA inh: 0; E coli Lon inh: -2; C-LANA FP: 0; EBNA-1 inhibitor: -2

Results for Nc1c(C(=O)NCc2ccc(F)cc2)c2nc3ccccc3nc2n1CCCN1CCOCC1 ?
Keap1 Nrf2 FP: -3; ZTA DNA inh: 66*; E coli Lon inh: -5; C-LANA FP: 0; EBNA-1 inhibitor: 7; ZTA inh confirm: 11; EBNA-1 counter: 1

Results for NC1=NC(=O)/C(=C/c2ccc(-c3ccc(S(N)(=O)=O)cc3)o2)S1 ?
Keap1 Nrf2 FP: -4; ZTA DNA inh: 37*; E coli Lon inh: -32; C-LANA FP: 6; EBNA-1 inhibitor: 10; ZTA inh confirm: 18; EBNA-1 counter: 11

Results for Cc1ccc(NCc2nnc(SCC(=O)Nc3cc(C)on3)n2C)cc1 ?
Keap1 Nrf2 FP: -2; ZTA DNA inh: 2; E coli Lon inh: 0; C-LANA FP: -2; EBNA-1 inhibitor: 4

How did CCCCc1ccc(NC(=S)Nc2ccc(Nc3ccc(OC)cc3)cc2)cc1 do in these assays?
Keap1 Nrf2 FP: 3; ZTA DNA inh: -22; E coli Lon inh: 7; C-LANA FP: 0; EBNA-1 inhibitor: -5

Results for CCOC1(OCC)N=C(N)C2(C#N)C(c3cccc(C)c3)C12C#N (centres undefined) ?
Keap1 Nrf2 FP: -9; ZTA DNA inh: 67*; E coli Lon inh: 14; C-LANA FP: 1; EBNA-1 inhibitor: 5; ZTA inh confirm: -6; EBNA-1 counter: -8

How did CCOC(=O)c1nn(-c2ccccc2)c(=O)c2c(N)scc12 do in these assays?
Keap1 Nrf2 FP: -1; ZTA DNA inh: 12; E coli Lon inh: -4; C-LANA FP: -1; EBNA-1 inhibitor: -4

Results for N#Cc1nc(/C=C/c2ccccc2)oc1NCCCN1CCOCC1 ?
Keap1 Nrf2 FP: 7; ZTA DNA inh: 33*; E coli Lon inh: 2; C-LANA FP: 1; EBNA-1 inhibitor: 4; ZTA inh confirm: 3; EBNA-1 counter: 0

What do the screens show for `O=C(Nc1csnn1)c1csnn1`?
Keap1 Nrf2 FP: -1; ZTA DNA inh: 49*; E coli Lon inh: -2; C-LANA FP: 2; EBNA-1 inhibitor: -22; ZTA inh confirm: -1; EBNA-1 counter: -1

How did CNC(=S)N1CCN(S(=O)(=O)c2ccc3ccccc3c2)CC1 do in these assays?
Keap1 Nrf2 FP: 2; ZTA DNA inh: -3; E coli Lon inh: -5; C-LANA FP: 0; EBNA-1 inhibitor: 4

Results for CCOC(=O)c1c(C)oc2c1c(C(c1ccccc1)N1CCOCC1)c(O)c1ccccc12 (centres undefined) ?
Keap1 Nrf2 FP: -1; ZTA DNA inh: -3; E coli Lon inh: 5; C-LANA FP: 2; EBNA-1 inhibitor: -16

Source: PubChem BioAssay (several laboratories)
